Results from PubChem BioAssay (Tox21).
Values joined by “and” are separate entries in the source; they are usually repeats but may differ in a detail not shown here. Equal values may be shown once. Inconclusive results are not listed. A number with no mark means an inactive call. Active and inactive are the calls of the source. The call rests on the fitted dose curve; in most records, active means well fitted cell-killing curve with a large enough effect in the repeat runs; inconclusive means weak or mixed curves, or effect the other way; inactive means no such curve, though single readings can be large or run the other way.

test: qHTS assay to identify small molecule antagonists of the vitamin D receptor (VDR) signaling pathway - cell viability counter screen (AID 743225); conditions: VDR-bla HEK293T viability, CellTiter-Glo luminescence, 16 h; series mostly up to 61 µM; viability change, negative = cytotoxic: at the top concentration; further: nearly all actives have a fitted effect of over 50% in size
Source text: U.S. Tox21 Program National Center for Advancing Translational Sciences [NCATS] NIH Chemical Genomics Center [NCGC] U.S. Environmental Protection Agency [EPA] National Institutes of Environmental Health Sciences [NIEHS] National Toxicology Program [NTP] U.S. Food and Drug Administration [FDA] Tox21 Assay Overview: The vitamin D receptor (VDR), a member of nuclear hormone receptor superfamily, plays a critical role in calcium homeostasis and bone metabolism. It is also involved in cell differentiation and growth, and thrombogenicity. To identify the compounds that inhibit VDR signaling, the VDR-UAS-bla HEK 293T cell line (Invitrogen, Carlsbad, CA, USA) containing a beta-lactamase reporter gene under the control of an upstream activator sequence (UAS) was used to screen the Tox21 10K compound library. The cytotoxicity of the Tox21 compound library against the VDR-bla cell line was tested in parallel by measuring the cell viability using CellTiter-Glo assay (Promega, Madison, WI) in the same wells.
Tox21 Assay Protocol Summary: VDR-bla cells were dispensed at 2,000 cells/5 uL of assay medium per well into black wall/clear-bottom 1536-well plates using a Multidrop Combi (Thermo Fisher Scientific, Waltham, MA) dispenser. After the assay plates were incubated at a 37C and 5% CO2 for 4 h, 23 nL of compounds dissolved in DMSO, positive controls or DMSO only was transferred to the assay plate by a Pintool station (Kalypsys, San Diego, CA), followed by addition of 1 uL of 1-alpha, 25-Dihydroxy Vitamin D3 (3 nM, final concentration in the wells) using a Bioraptr Flying Reagent Dispenser (FRD) workstation (Beckman Coulter, Indianapolis, IN). The plates were incubated at 37C and 5% CO2 for 16 h, and then 1 uL of LiveBLAzerTM B/G FRET substrate was added using a Bioraptr FRD. The plates were incubated at room temperature for 2 h and fluorescence intensity was measured by an Envision plate reader (PerkinElmer, Shelton, CT). For cell viability readout that measures cytotoxicity, 3 ul/well of CellTiter-Glo reagent was added into the assay plates using a Bioraptr FRD. After 30 min incubation at room temperature, the luminescence intensity in the plates was measured using a ViewLux plate reader (PerkinElmer).
On the % scale 0 is the no-effect control and ±100 the full control effect; potency means the concentration at half of the fitted maximal effect.

In order of rising “viability change, negative = cytotoxic” value:
1. Cc1cc(C(C)(C)C)cc(C)c1CC1=NCCN1  -20.5%
2. CCCCCCOC(=O)C(C)CC (stereo not given)  -20.4%
3. CCCCC(CC)CN1CN(CC(CC)CCCC)CC(C)(N)C1 (stereo not given)  -17.8%
4. CCC(=O)OC(=O)CC  -17.7%
5. CCCCNS(=O)(=O)c1ccc(C)cc1  -16%
6. CCCCCC(C)OC(=O)COc1ccc(Cl)c2cccnc12 (stereo not given)  -15.5%
7. C=CC(=O)Nc1cc2c(Nc3ccc(F)c(Cl)c3)ncnc2cc1OCCCN1CCOCC1  -12.8%
8. COc1cc(C)ccc1O  -12.5%
9. CCC(CC)(CC(=O)Nc1cccc(/C=C/c2nc(C3CCC3)cs2)c1)C(=O)O  -12.5%
10. C[Si](Cl)(c1ccccc1)c1ccccc1  -11.7%
11. COC(=O)C1=C(C)NC(C)=C(C(=O)OCCN2CCN(C(c3ccccc3)c3ccccc3)CC2)C1c1cccc([N+](=O)[O-])c1 (stereo not given)  -10.4%
12. CCCCC(CC)COC(=O)CCCCC(=O)OCc1ccccc1 (stereo not given)  -9.3%
13. C=CCn1c(=O)n(CC=C)c(=O)n(CC=C)c1=O  -5.41%
14. Cc1nc(-c2ccc(Cl)cc2)oc1COC(C)(C)C(=O)O  -4.2%
15. CC(N=C(NC#N)Nc1ccncc1)C(C)(C)C (stereo not given)  -2.07%
16. CC(C(=O)O)c1ccc2c(c1)[nH]c1ccc(Cl)cc12 (stereo not given)  -2.04%
17. CCC(C)[O-].CCC(C)[O-].CCOC(=O)/C=C(/C)[O-].[Al+3]  -0.997%
18. O[C@@H]([C@H](O)[C@H](O)CBr)[C@H](O)CBr  -0.966%
19. NC(=O)c1cccc([N+](=O)[O-])c1  -0.422%
20. CCOC(=O)NNc1ccc(N(CC)CC(C)O)nn1 (stereo not given)  0.537%
21. CC[N+](CC)(CC)CCOC(=O)C(C1CCCC1)C1CCCC1  0.829%
22. CC/C=C\CCCCCO  1.29%
23. Nc1ccc(C(=O)O)c(O)c1  1.88%
24. CC1=CCC(=C(C)C)CC1  2.04%
25. S=C([S-])NCCNC(=S)[S-].S=C([S-])NCCNC(=S)[S-].[Mn+2].[Zn+2]  4.31%
26. C=CC(C)(CCC=C(C)C)OC=O (stereo not given)  4.74%
27. Cc1cccc(C(=O)O)c1O  6.56%
28. CC1=Nc2ccccc2C1(C)C  7.59%
29. CCCCOC(=O)CO  7.97%
30. CC1(C)CCC[C@]2(C)[C@H]3CCO[C@]3(C)CC[C@@H]12  9.21%
31. O=S(=O)(O)c1ccc(Nc2nc(Nc3ccc(/C=C/c4ccc(Nc5nc(Nc6ccc(S(=O)(=O)O)cc6)nc(N(CCO)CCO)n5)cc4S(=O)(=O)O)c(S(=O)(=O)O)c3)nc(N(CCO)CCO)n2)cc1  12.4%
32. COc1cc(S(=O)(=O)O)c(C)cc1N=Nc1c(O)ccc2cc(S(=O)(=O)O)ccc12  29.9%

For `CCCCCCCCCCCCCCCC[N+](C)(C)CC`, the Potency was 13.8 µM (active) and 23.9 µM (active).
With `CCCCCCCCCCCCCC[N+](C)(C)Cc1ccccc1` the Potency was 24.9 µM (active) and 16.9 µM (active).
For `CNC(=O)c1ccccc1Sc1ccc2c(/C=C/c3ccccn3)n[nH]c2c1`, the Potency was 23.9 µM (active).
With `C=C(CC)C(=O)c1ccc(OCC(=O)O)c(Cl)c1Cl` the Potency was “inactive”.
With `CCOC(=O)c1ccc(C2CCC(NC[C@H](O)COc3ccc(O)c(NS(C)(=O)=O)c3)CC2)cc1` (stereo not given in full) the Potency was 35.9 µM (active).

In order of falling “viability change, negative = cytotoxic” value:
1. CC(C)(C)NSc1nc2ccccc2s1  -0.212% [at 78.8 µM]
2. Cc1c(C)c2c(c(C)c1O)CC[C@@](C)(CCC[C@H](C)CCC[C@H](C)CCCC(C)C)O2  -0.858% [at 78.8 µM]
3. Oc1cc(Cl)cc(Cl)c1Cl  -5.65% [at 78.8 µM]
